Rows were chosen to be rich in hits. Some 7.3% of all compounds tested hit in one or more screens of this group.
VACV mCherry inh – inhibitors of vaccinia virus infection (mCherry reporter signal); Vaccinia virus mCherry reporter infection, fluorescence; Potency, µM (titrated, usually from 36.5 µM), usual class: inhibitors; actives 0.63% (n = 310,000); AID 720579; calls by dose curve; tested in A549 cells; also: nearly all actives have a fitted effect of over 35% in size
FMDV antiviral – blocks foot and mouth disease virus | FMDV antiviral cell-based qHTS | Potency, µM (doses to about 57.9 µM), usual class: inhibitors | actives 1.2% (n = 410,000) | AID 1159524; calls by dose curve; tested in HEK293T cells; also: read-out not given here; nearly all actives have a fitted effect of over 45% in size
VACV Venus inh – inhibitors of vaccinia virus (Venus reporter); actives 0.46% (n = 330,000); AID 720580; Vaccinia virus Venus reporter expression, fluorescence; Potency, µM (series often up to 36.5 µM), hits mostly inhibitors; calls by dose curve; tested in A549 cells; also: nearly all actives have a fitted effect of over 30% in size
HCMV antiviral – blocks human cytomegalovirus replication. HFF cells, HCMV-luciferase reporter, 72 h; hits give low values. activity change, negative = inhibition, % at 57.5 µM. actives 4.5% (n = 410,000). AID 1259415; in the data active = activity change below about -60%; inconclusive = no clear call, values can overlap the other calls; inactive = above about -39%
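Compounds were evaluated in HFFs infected with an HCMV luciferase reporter virus (MOI 1 PFU/cell). Luciferase in lysates collected 72 h post infection served as the replication measure.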
HCV inhibitor – inhibitors of hepatitis C virus infection; Huh7.5.1 HCVcc-Cre infection, luciferase reporter, 44 h; Potency, µM (doses to about 41.8 µM), hits mostly inhibitors; actives 3.4% (n = 340,000); active = well fitted inhibition curve with a large enough effect; inconclusive = small, poorly fitted or top-dose-only effect, or another doubt; inactive = no such curve, though single readings can be large or run the other way
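Seed cells (1,000/well) for 4 h; treat with compound and infect with HCVcc-Cre, moi about 0.5. Incubate 44 h, then detect luciferase activity.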
Of the large screens only hits and unclear results are named; the others gave an inactive call; ! = a repeat was not active.

CN(C)c1ncnc2c1ccn2C1OC(CO)C(O)C1O (configuration not stated)	VACV mCherry inh inconclusive, VACV Venus inh inconclusive, HCMV antiviral -98, HCV inhibitor inconclusive
CCN(CC)C(=O)CSc1nc(-c2cccs2)cc(-c2cccs2)c1C#N	HCMV antiviral inconclusive, HCV inhibitor 2.5µM (no result: VACV mCherry inh, VACV Venus inh)
O=C(Nc1ccc(Oc2ccccc2)cc1)c1csc([C@@H]2O[C@H](CO)[C@@H](O)[C@H]2O)n1	FMDV antiviral 15.8µM, HCMV antiviral -93.3 (no result: HCV inhibitor)
CCCCN(C)S(=O)(=O)c1cc(-c2cc(C)no2)ccc1C	FMDV antiviral inconclusive (no result: HCV inhibitor)
Cc1ccc(/C=N/N2C(=S)SC(C)(C)C2N(O)C(=O)Nc2ccc([N+](=O)[O-])cc2)cc1 (configuration not stated)	VACV mCherry inh inconclusive, VACV Venus inh inconclusive, HCV inhibitor 11µM
Cc1nnsc1C(=O)Oc1ccccc1Cl	none (no result: HCV inhibitor)
COc1ccc(-c2nc3ccc(C)cn3c2NCc2ccccc2)cc1SC1CCCCC1	FMDV antiviral 20µM, VACV Venus inh inconclusive, HCV inhibitor inconclusive (no result: HCMV antiviral)
Cc1ccc(-c2noc(-c3nnn(CC(=O)Nc4cccc(C(F)(F)F)c4)c3N)n2)cc1	none (no result: HCV inhibitor)
O=C(CC1N=C2c3ccccc3N=C(SCc3ccccc3Cl)N2C1=O)NC1CCCCC1 (configuration not stated)	FMDV antiviral inconclusive (no result: HCV inhibitor)
Cc1ccc(O)c(NC(=O)CSc2n[nH]c(C)c2[N+](=O)[O-])c1	VACV mCherry inh 2.5µM, VACV Venus inh inconclusive, HCMV antiviral inconclusive, HCV inhibitor inconclusive
CCc1cc(-c2cnnn2Cc2ccc3ccccc3c2)ccc1-c1cn(CC(C)C)nn1	VACV mCherry inh inconclusive, FMDV antiviral inconclusive, VACV Venus inh inconclusive (no result: HCV inhibitor)
O=C(Nc1ccc(N2CCN(C(=O)c3ccccc3)CC2)cc1)c1ccc2c(c1)OCCO2	FMDV antiviral 31.6µM, HCMV antiviral -69.1, HCV inhibitor inconclusive
CC1CCCC(NC(=O)CSc2ccc(F)cc2)C1C (configuration not stated)	none (no result: VACV mCherry inh, VACV Venus inh)
COc1ccc(NC(=O)/C(Cl)=C(/Cl)S(=O)(=O)Cc2ccc(C)cc2)cn1	FMDV antiviral 22µM, VACV Venus inh 14µM, HCV inhibitor 2.5µM (no result: VACV mCherry inh, HCMV antiviral)
CSc1nnc(CCNC(=O)c2ccccc2C(F)(F)F)n1-c1ccc(F)cc1	none (no result: HCMV antiviral, HCV inhibitor)
Clc1cccc(-c2csc(-c3nc(-c4ccc(Br)s4)cs3)n2)c1	none (no result: HCV inhibitor)
Cc1cccc(N2CCN(C(=O)c3cnn(-c4ccccc4)c3C3CCN(C(=O)OC(C)(C)C)CC3)CC2)c1C	none (no result: HCV inhibitor)
O=C(Nc1cccc(C(F)(F)F)c1)c1cccnc1	none
CC(C)(C)NCC(O)CON=C1c2ccccc2-c2ccccc21 (configuration not stated)	VACV mCherry inh inconclusive, FMDV antiviral inconclusive, VACV Venus inh inconclusive, HCV inhibitor 25.1µM
O=C(NC[C@@H]1CC[C@@H](Cc2ccc(-c3ccccc3)cc2)O1)Nc1ccc(Br)cc1	VACV Venus inh inconclusive, HCV inhibitor 5.01µM
O=C(NC1CCCCC1)N1CCNCC1	none
Cc1cccc2c(C(O)c3c[nH]c4c(C)cccc34)c[nH]c12	none (no result: FMDV antiviral, HCMV antiviral, HCV inhibitor)
CCCCCN=C(N)N/N=C/c1c[nH]c2ccc(OC)cc12	VACV mCherry inh inconclusive, FMDV antiviral inconclusive, VACV Venus inh 11µM!, HCMV antiviral -100, HCV inhibitor inconclusive
COc1cc(Cl)c(NC2=CC(=O)C(=O)c3ccccc32)c(OC)c1	FMDV antiviral inconclusive, HCMV antiviral -97, HCV inhibitor 16µM (no result: VACV mCherry inh, VACV Venus inh)
Cc1ccc2c(c1)CCCN2C(=O)c1cnn2c1NC(=C1CC1)C=C2C(F)F	VACV Venus inh inconclusive (no result: FMDV antiviral, HCMV antiviral, HCV inhibitor)
CC(C)(C)c1ccc(-n2ncc3c2CCCC3NC(=O)CCC2=NNC(=O)CC2)cc1 (configuration not stated)	FMDV antiviral inconclusive, HCMV antiviral -76 (no result: HCV inhibitor)
COc1ccc(N2CCN(C(=O)c3ccc(CNS(=O)(=O)c4cc(C)ccc4C)cc3)CC2)cc1	FMDV antiviral inconclusive, HCMV antiviral inconclusive, HCV inhibitor inconclusive
COc1cccc(C(=O)COc2cccc(NC(=O)c3cccc([N+](=O)[O-])c3)c2)c1	FMDV antiviral 28µM, VACV Venus inh inconclusive, HCMV antiviral inconclusive, HCV inhibitor 8.9µM (no result: VACV mCherry inh)
CCCCNc1c(-c2ccc(SC3CCCCC3)c(OC)c2)nc2ccc(C)cn12	FMDV antiviral 28.2µM!, VACV Venus inh inconclusive, HCMV antiviral -70.5!, HCV inhibitor inconclusive
O=C(Nc1ccc(C(=O)N2CCN(c3ccccc3F)CC2)cc1)C1=CSCCO1	HCMV antiviral -60.5 (no result: VACV mCherry inh, VACV Venus inh)
COc1ccc(OC)c(NC(=O)Cn2c(=O)cc(C)c3c(C)nn(-c4cccc(Cl)c4C)c32)c1	VACV mCherry inh inconclusive, VACV Venus inh inconclusive, HCMV antiviral inconclusive (no result: HCV inhibitor)
Cc1cccc(C)c1-n1nnnc1C(c1cccc2ccccc12)N1CCN(C/C=C/c2ccccc2)CC1 (configuration not stated)	none (no result: HCV inhibitor)
C#CCNc1c2c(nc3ncnn13)CC(C)CC2 (configuration not stated)	HCMV antiviral -101.3
CC(=O)N1CCC[C@@]2(CCN(C(c3ccccc3)c3ccccc3)C2)C1	none (no result: VACV mCherry inh, VACV Venus inh, HCMV antiviral, HCV inhibitor)
CCOC(=O)c1c(C)n(OCc2ccccc2)c2ccc3c(no[n+]3[O-])c12	HCV inhibitor 7.08µM (no result: FMDV antiviral)
O=C(NC(=S)Nc1ccccc1N1CCCCC1)c1ccccc1	VACV mCherry inh inconclusive, FMDV antiviral inconclusive, HCV inhibitor 11.2µM
CN(CCCC(=O)Nc1ccncc1)S(=O)(=O)c1ccc(Cl)cc1	FMDV antiviral inconclusive, HCV inhibitor 10µM (no result: VACV mCherry inh, VACV Venus inh)
O=C(CSc1nnc(-c2ccco2)c(-c2ccco2)n1)c1ccccc1	HCV inhibitor 2.8µM
Cc1cccn2c(CNCC3(c4ccccc4)CCCC3)c(C(=O)N3CCOCC3)nc12	HCMV antiviral -100.9
CCCCCCc1cc2cc(C(=O)Nc3ccccc3)c(=O)oc2cc1O	FMDV antiviral inconclusive, HCMV antiviral -100, HCV inhibitor 4.5µM
COc1ccc([N+](=O)[O-])cc1NC(=O)Cc1ccc(Cl)cc1	FMDV antiviral inconclusive, VACV Venus inh inconclusive, HCV inhibitor 8.9µM
N#Cc1ccc(CN2CC3(CCN(C(=O)c4ccco4)CC3)C2)cc1	none (no result: VACV mCherry inh, VACV Venus inh, HCMV antiviral, HCV inhibitor)
C[C@]12CCC(=O)C=C1CC[C@@H]1C2[C@H](O)C[C@]2(C)C(=O)CCC12 (some centres not stated)	none (no result: VACV mCherry inh, VACV Venus inh)
Cc1cc(Nc2cccc(Cl)c2)nc2ccc(NC(=O)c3ccc(F)cc3Cl)cc12	FMDV antiviral inconclusive, HCMV antiviral inconclusive (no result: HCV inhibitor)
O=S(=O)(c1ccc(Cl)cc1)N1CCN=C1SCc1cccc(Cl)c1	FMDV antiviral inconclusive, HCMV antiviral -62.0, HCV inhibitor inconclusive
Cc1cc(NC(=O)NCc2ccc3c(c2)CCN3C(=O)c2ccccc2)ccc1Br	VACV Venus inh inconclusive (no result: HCV inhibitor)
CCCn1c(N2CCN(CC(=O)c3c[nH]c4ccccc34)CC2)nc2c1c(=O)[nH]c(=O)n2C	VACV mCherry inh inconclusive, FMDV antiviral inconclusive, VACV Venus inh inconclusive, HCV inhibitor 12.6µM
CN(C)c1ccc(-c2nc3ccccn3c2Nc2ccc3c(c2)OCCO3)cc1	HCMV antiviral -96 (no result: HCV inhibitor)
COc1cc(C2C(=O)N(C3CCCCCC3)CC(=O)N2CCC2=CCCCC2)ccc1OC(C)C (configuration not stated)	none (no result: HCV inhibitor)
COc1ccc(NCc2cccnc2)cc1	VACV mCherry inh inconclusive, HCMV antiviral -86
CCC1CN(C(=O)Nc2cccc3c2CCCC3)c2cc(C)ccc2O1 (configuration not stated)	HCMV antiviral inconclusive (no result: HCV inhibitor)
CSc1nc(N2CCOCC2)c2ccccc2n1	VACV mCherry inh inconclusive, HCV inhibitor 10µM
COc1ccc(CNC(=O)c2ccc(N3CCCC3)c(NC(=O)NCc3ccc(F)cc3)c2)cc1	none (no result: HCV inhibitor)
CCN(CC)c1ccc(/C=C(\C#N)C(N)=O)cc1	VACV Venus inh inconclusive
Cc1ccccc1Cn1cc(S(=O)(=O)c2ccc(F)cc2)c(=O)c2cc3c(cc21)OCO3	none (no result: HCV inhibitor)
CCOC(=O)/C(=C/C=C1\Sc2cc(C)c(C)cc2N1CC)C(C)=O	FMDV antiviral inconclusive, HCMV antiviral -69, HCV inhibitor 11µM

From PubChem BioAssay
